Data reported in PubChem BioAssay (EPA / NIEHS).
Records with an inconclusive call do not appear. The source made the active and inactive calls. The calls were made as follows: active = hit-call score of the fitted dose curve at least 0.9, where 1 is the maximum; inconclusive = response in the unintended direction; inactive = score below 0.9.

Assay: ATG_M_19_TRANS: Attagene TRANS-FACTORIAL HepG2 Assay for M19 Transcription Factor (Internal Marker) (AID 2282974)
Conditions: HepG2 Attagene TRANS-FACTORIAL M19 internal marker reporter
Summary of the method: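 After transfection of HepG2 with GAL4-UAS-driven reporter constructs, cells are dosed for 24 h. Total RNA is reverse-transcribed, reporter sequences PCR-amplified and labelled, then HpaI-digested and sized by capillary electrophoresis.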
For `OC(c1ccc(Cl)cc1)(c1ccc(Cl)cc1)c1cccnc1`, the outcome was “inactive”.
In the case of `CCC(C)(C#N)N=NC(C)(C#N)CC` (stereo not given), the outcome is reported as “inactive”.
For `COC(F)(C(F)(F)C(F)(F)F)C(F)(C(F)(F)F)C(F)(F)F` (stereo not given), the outcome was “inactive”.
With `O=C(NC(=O)c1c(F)cccc1F)Nc1cc(Cl)c(Oc2ncc(C(F)(F)F)cc2Cl)c(Cl)c1` the outcome was “inactive”.
For `Brc1ccc(Oc2c(Br)cc(Br)cc2Br)c(Br)c1`, the outcome was “inactive”.
For `OC(Cc1ccccc1Cl)(Cn1[nH]cnc1=S)C1(Cl)CC1` (stereo not given), the outcome was “inactive”.
In the case of `N#CCCC(Br)(C#N)CBr` (stereo not given), the outcome is reported as “inactive”.
In the case of `CN(CCCC(O)c1cccnc1)N=O` (stereo not given), the outcome is reported as “inactive”.
With `NC(=O)c1ccc(N)nc1` the outcome was “inactive”.
For `O=c1oc2ccccc2c(O)c1C(CC(O)c1ccc(-c2ccc(Br)cc2)cc1)c1ccccc1` (stereo not given), the outcome was “inactive”.
For `CCOC(=O)Cc1ccccc1`, the outcome was “inactive”.
With `COP(=S)(OC)Oc1cc(Cl)c(I)cc1Cl` the outcome was “inactive”.

Assay: ATG_GAL4_TRANS: Attagene TRANS-FACTORIAL HepG2 Assay for GAL4 (Internal Marker) (AID 2282976)
Conditions: HepG2 Attagene TRANS GAL4 internal marker reporter
Summary of the method: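 In transfected human HepG2 liver cells dosed 24 h, GAL4 reporter mRNA serves as a baseline marker. Detection by RT-PCR with fluorescent capillary electrophoresis, activity fitted upward relative to DMSO.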
In the case of `OC[C@@H](O)[C@H]1O[C@@H]2O[C@H](C(Cl)(Cl)Cl)O[C@@H]2[C@H]1O`, the outcome is reported as “inactive”.
For `CC1(C)COP(Oc2ccccc2)OC1`, the outcome was “inactive”.
With `O=C(N[C@H]1CN2CCC1CC2)c1ccc2c(c1)OCCO2` the outcome was “inactive”.
In the case of `OC(c1ccc(Cl)cc1)(c1ccc(Cl)cc1)c1cccnc1`, the outcome is reported as “inactive”.
With `CCC(C)(C#N)N=NC(C)(C#N)CC` (stereo not given) the outcome was “inactive”.
In the case of `COC(F)(C(F)(F)C(F)(F)F)C(F)(C(F)(F)F)C(F)(F)F` (stereo not given), the outcome is reported as “inactive”.
For `Brc1ccc(Oc2c(Br)cc(Br)cc2Br)c(Br)c1`, the outcome was “inactive”.
In the case of `CC(C)=CC1C(C(=O)OCc2cccc(Oc3ccccc3)c2)C1(C)C` (stereo not given), the outcome is reported as “inactive”.
In the case of `CCCCS(=O)(=O)Cl`, the outcome is reported as “inactive”.
For `N#Cc1cccnc1`, the outcome was “inactive”.
With `O=c1oc2ccccc2c(O)c1C(CC(O)c1ccc(-c2ccc(Br)cc2)cc1)c1ccccc1` (stereo not given) the outcome was “inactive”.
In the case of `O=C(O)C1(c2ccc3c(c2)OC[C@H](Cc2ccc(-c4ccccc4)cc2)[C@H]3O)CCCC1`, the outcome is reported as “inactive”.
For `C=CCN=C=S`, the outcome was “inactive”.
With `C[C@]12CC[C@@H](O)C[C@@H]1CC[C@@H]1[C@@H]2CC[C@]2(C)C(=O)CC[C@@H]12` the outcome was “inactive”.
With `N#Cc1ccncc1` the outcome was “inactive”.
With `O=c1nc(O)n(Cl)c(=O)n1Cl` the outcome was “inactive”.
In the case of `O=S(=O)(F)C(F)(F)C(F)(F)C(F)(F)C(F)(F)F`, the outcome is reported as “inactive”.
With `CCOC(=O)Cc1ccccc1` the outcome was “inactive”.
